Compound activity deposited in PubChem BioAssay by several laboratories.
Bead autofluor – compound fluorescence in toxin protease inhibitor counterscreen; compound autofluorescence counterscreen, microsphere flow cytometry; active compounds read high; fluorescence intensity (concentration not given with the values); 360,000 tested, 3.1% active; AID 624483; in the data active = fluorescence intensity above about 16000; inconclusive = no clear call, values can overlap the other calls
BoNT F protease – blocks Botulinum neurotoxin F light chain protease | Multiplex microsphere protease cleavage assay, flow cytometry | AID 588497 | inhibition, % at 10 µM | 360,000 tested, 0.22% active; in the data active = inhibition above about 35%, passing the limit was not always enough; inconclusive = no clear call, values can overlap the other calls
DUSP3 inh – blocks human VHR1 dual specificity phosphatase; P51452; recombinant VHR phosphatase, pNPP absorbance; inhibition, % at 13.3 µM; 290,000 tested, 0.52% active; AID 1654; in the data active = inhibition above about 50%
Target sequence (P51452 whole entry, looked up): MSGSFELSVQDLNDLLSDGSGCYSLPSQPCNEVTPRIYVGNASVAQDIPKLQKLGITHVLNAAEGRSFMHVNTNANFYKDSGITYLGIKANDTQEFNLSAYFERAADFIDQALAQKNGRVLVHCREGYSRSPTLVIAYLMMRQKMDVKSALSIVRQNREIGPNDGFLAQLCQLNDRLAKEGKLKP
3CLpro inhibitor – SARS-CoV 3CLpro protease inhibition; P0C6X7; recombinant SARS-CoV 3CLpro, quenched FRET peptide cleavage; inhibition, % at 6 µM; 290,000 tested, 0.14% active; in the data active = inhibition above about 12%
Anthrax LF inh2 – anthrax lethal factor protease inhibition; 360,000 tested, 0.12% active; P15917; multiplex microsphere protease cleavage assay, LF; inhibition, % at 10 µM
BoNT-A LC inh2 – blocks Botulinum neurotoxin A light chain protease; multiplex microsphere protease substrate cleavage, flow cytometry; inhibition, % at 10 µM; 360,000 tested, 0.17% active
Each line names hits and unclear results; the compound was inactive in the other large screens. Rows were chosen to be rich in hits. Some 3.9% of all compounds tested hit in one or more screens of this group. Rule as the data show it, unless noted: active = inhibition above about 30%; inconclusive = no clear call, values can overlap the other calls; inactive = below that.

Cc1cc(Cl)c2oc(C(=O)N3CCCCC3CCN3CCCC3=O)c(C)c2c1 (configuration not stated)	none
CC(C)CCOc1ccc(C(=O)NCC(c2ccco2)N(C)C)cc1 (configuration not stated)	none
CCOC(=O)n1c(=O)oc2cc(S(=O)(=O)N3CCCCC3)ccc21	Bead autofluor 23136
CCC(C)c1ccccc1NC(=O)COC(=O)c1ccc(C)c(NC(=O)c2ccco2)c1 (configuration not stated)	Bead autofluor 21016
COc1ccc(CC(N)c2csc(Nc3cc(NCc4ccco4)ncn3)n2)cc1 (configuration not stated)	none (no result: DUSP3 inh, 3CLpro inhibitor)
O=C(O)C(Cc1ccccc1)N1C(=O)/C(=C/C=C/c2ccco2)SC1=S (configuration not stated)	none
CC(C)CNC(=O)c1coc(=O)c(Br)c1	none
COC(=O)[C@]12CCCCC=C1N(CCC1=CCCCC1)C(=O)[C@H](CC(=O)N1CCN(C(=O)C3CC3)CC1)C2	none (no result: DUSP3 inh, 3CLpro inhibitor)
COc1ccc(Nc2cccccc2=O)cc1	none
COc1ccc(NC(=O)CC2C(=O)N(c3cccc(OC)c3)C(=O)N2C(C)C)cc1 (configuration not stated)	none
CCN(CC)CCOC(=O)c1ccc(NC(=O)C2(c3ccccc3)CCCC2)cc1	DUSP3 inh 54
CCCCCNC(=O)CN(c1ccc2c(c1)OCO2)S(C)(=O)=O	Bead autofluor 20699
O=[N+]([O-])c1ccc(NN=Cc2ccccc2O)nc1	none (no result: DUSP3 inh, 3CLpro inhibitor)
O=C(c1ccc(Br)c(S(=O)(=O)N2CCCCC2)c1)N1CCCCC1	none
CC(C)N1C(=O)CCC1C(=O)NCCc1ccccc1 (configuration not stated)	Bead autofluor 23958
CN(Cc1cn(C)nc1-c1ccccc1F)CC1CCCCO1 (configuration not stated)	none
O=C1NC[C@H](CCCCN2C[C@H](Cc3ccc(O)cc3)N(CCc3ccccc3)C(=O)C2=O)N(CCC2CCCCC2)C1=O	none (no result: DUSP3 inh, 3CLpro inhibitor)
Cc1cc(C)cc(N(CC(=O)NC2CCCC2)C(=O)CCC(=O)Nc2nc(C)cs2)c1	none
C=CCn1c(COc2ccc(Cl)cc2)nnc1SCC(=O)N1CC(=O)Nc2ccccc21	none
CCN(CC)CCNC(=O)c1cn(CC)c2cc(N3CCN(C)CC3)c(F)cc2c1=O	none
c1ccc2cc(OCCOCCOc3ccc4ccccc4c3)ccc2c1	none
CC(C)(C)NC(=O)C(c1ccccc1)N(C(=O)c1ccco1)C1CC1 (configuration not stated)	Bead autofluor 21553, BoNT-A LC inh2 inconclusive
O=C(NCc1ccccc1)C(Cc1ccccc1)N1C(=O)C2C3CCC(C3)C2C1=O (configuration not stated)	Bead autofluor 16697
Cc1c(C(=O)N2CCC[C@H]2CO)oc2c(F)cccc12	BoNT F protease inconclusive
O=[N+]([O-])c1ccc(C=CC=Cc2ccccc2)cc1	none (no result: DUSP3 inh, 3CLpro inhibitor)
COc1cc(OC)cc(C(=O)NC(=S)Nc2ccc(Cl)c(C(=O)O)c2)c1	Bead autofluor 24431
COc1cc(C)c(Cl)cc1S(=O)(=O)NCCN1CCOCC1	Bead autofluor 23984
Nn1c(SCc2nc3ccccc3[nH]2)nnc1-c1cccnc1	Bead autofluor 22326
CN(C(=O)COC(=O)C1CSC2(C)CCC(=O)N12)c1ccccc1 (configuration not stated)	none (no result: DUSP3 inh, 3CLpro inhibitor)
CC(=O)Nc1sc2c(c1C#N)CCC(C)C2 (configuration not stated)	none
O=c1ccc(-c2ccc(S(=O)(=O)N3CCN(c4ccccc4)CC3)o2)n[nH]1	none
COc1ccc(OC)c(-c2c[n+](=O)c3c(n2[O-])CCCC3)c1	none
Cc1ccc(C(C)NC(=O)c2ccco2)cc1C (configuration not stated)	Bead autofluor 21456
CCOC(=O)CC(=O)CSCC(=O)Nc1ccc(C)cc1	Bead autofluor 22826
COc1ccc(N2C(=O)NC(NC(=O)c3ccncc3)(C(F)(F)F)C2=O)cc1 (configuration not stated)	Bead autofluor 22275
CC1(C)CC(NC(=O)C23CCC(C)(C2Br)C3(C)C)CC(C)(C)N1 (configuration not stated)	BoNT F protease 34.6
CCN(CC)C(=O)COn1c(SCC(=O)N(CC)CC)nc2ccccc2c1=O	Bead autofluor 19592
CCC[C@@H]1C=C(C(=O)OCC)[C@H](c2ccccc2)N1S(=O)(=O)c1ccc(C)cc1	none (no result: DUSP3 inh, 3CLpro inhibitor)
CCN(CCCNC(=O)COc1cc(=O)n(CC)c2ccccc12)c1ccccc1	Bead autofluor 19587, BoNT-A LC inh2 inconclusive
Cc1ccc(C2=N/C(=C/N3CCOCC3)C(=O)O2)cc1	none
O=C(c1cc2nc(-c3ccc(F)cc3)cc(C(F)(F)F)n2n1)N1CCOCC1	none
Cc1ccc(CC(CC(=O)O)C(=O)NC2CCCCC2)cc1 (configuration not stated)	Bead autofluor 22833
COc1cccc(C2=NOC(C(=O)Nc3cccnc3Cl)C2)c1OC (configuration not stated)	none
CCOC(=O)C1=C(Cc2ccc(F)cc2)C(=O)c2ccccc2C1=O	Bead autofluor 23756
CCN(Cc1ccncc1)Cc1ccc(OC)cc1OC	none
COc1ccc(NC(=O)CC2C(=O)N(c3cccc(OC)c3)C(=O)N2CCC(C)C)cc1 (configuration not stated)	Bead autofluor 19759
O=C(O)C1CC=CCC1C(=O)N1CCN(c2nc(-c3ccccc3Cl)c3cc(Br)ccc3n2)CC1 (configuration not stated)	Bead autofluor 16567 (no result: 3CLpro inhibitor)
CC1(C)CN(c2ccccc2)N(Cc2ccc(F)cc2)C1=O	Bead autofluor 18014
CCOc1ccc(NC(=O)CC2C(=O)N(c3ccccc3)C(=O)N2Cc2ccccn2)cc1 (configuration not stated)	Bead autofluor 22858, BoNT-A LC inh2 inconclusive
O=C(O)c1cccnc1SC1CC(=O)N(CCc2ccccc2)C1=O (configuration not stated)	Bead autofluor 24601
CSC[C@H]1CN(Cc2cccnc2)C(=O)[C@@H]1CC(=O)Nc1ccc(Br)cc1	none (no result: DUSP3 inh, 3CLpro inhibitor)
Cc1ccc(/C=C/C(=O)O)cc1S(=O)(=O)N1CCCCC1	none
O=C(c1ccco1)N1CCN(CC2CC3C=CC2C3)CC1 (configuration not stated)	Bead autofluor 20016
CCN1CCN(CCCNC(=O)c2ccc(NC(=O)C3=CSCCO3)cc2)CC1	DUSP3 inh 52.5
CCCCN(CCCC)S(=O)(=O)c1ccc(NC(=O)Cc2cccs2)cc1	Bead autofluor 23090
CC(c1ccccc1)n1cnc2ccccc2c1=O (configuration not stated)	none
O=C(CNC(=O)c1ccccc1F)NC1CC1	Bead autofluor 19571, BoNT-A LC inh2 inconclusive
O=C(CSc1n[nH]c(=O)[nH]c1=O)NC1CC1	none
CN(CCOc1ccc(Cl)cc1)C(=O)C1CCN(C(=O)c2ccc(F)cc2)CC1	none
CCCc1nnc(SCC(=O)O)n1CC	none
Cc1nc2c(-c3ccc(F)cc3)c(C)nn2c(C)c1CCC(=O)Nc1ccccc1F	none
C=CCOc1ccc(NC(=O)C(=O)NCCCn2ccnc2)cc1	Bead autofluor 19499
Nc1nnc(SCC(=O)Nc2ccc(Cl)c(C(=O)O)c2)s1	DUSP3 inh 56
CCc1ccc(C(=O)NC2CCCCC2)s1	Bead autofluor 20340
O=C(CSc1nc2ccccc2s1)c1cc2ccccc2o1	Bead autofluor 23696
Nn1c(SC/C=C/c2ccccc2)nnc1-c1cccnc1	Bead autofluor 21822
Cc1ccc(C)c(-c2cc(C(=O)Nc3sc(C)c(C)c3C(N)=O)c3ccccc3n2)c1	Bead autofluor 23000, BoNT-A LC inh2 inconclusive
